In ChEMBL document CHEMBL1961873, “Compounds: GSK PKIS; Assays: Nanosyn kinase panel” (2012) one finds inhibition data, which are given here for one molecule.

“And” between values parts separate entries of the source, which are not always exact repeats. Identical values can stand only once.

Experiment [1] has as its target Sphingosine kinase 1 (Homo sapiens) (UniProt Q9NYA1). Particulars: at 1 µM.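 Further: mean SPHK1 inhibition value reported from the GSK PKIS kinase panel screen.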
Experiment [2] deals with T1, Sphingosine kinase 2 (Homo sapiens) (UniProt Q9NRA0).
T1 sequence (whole entry): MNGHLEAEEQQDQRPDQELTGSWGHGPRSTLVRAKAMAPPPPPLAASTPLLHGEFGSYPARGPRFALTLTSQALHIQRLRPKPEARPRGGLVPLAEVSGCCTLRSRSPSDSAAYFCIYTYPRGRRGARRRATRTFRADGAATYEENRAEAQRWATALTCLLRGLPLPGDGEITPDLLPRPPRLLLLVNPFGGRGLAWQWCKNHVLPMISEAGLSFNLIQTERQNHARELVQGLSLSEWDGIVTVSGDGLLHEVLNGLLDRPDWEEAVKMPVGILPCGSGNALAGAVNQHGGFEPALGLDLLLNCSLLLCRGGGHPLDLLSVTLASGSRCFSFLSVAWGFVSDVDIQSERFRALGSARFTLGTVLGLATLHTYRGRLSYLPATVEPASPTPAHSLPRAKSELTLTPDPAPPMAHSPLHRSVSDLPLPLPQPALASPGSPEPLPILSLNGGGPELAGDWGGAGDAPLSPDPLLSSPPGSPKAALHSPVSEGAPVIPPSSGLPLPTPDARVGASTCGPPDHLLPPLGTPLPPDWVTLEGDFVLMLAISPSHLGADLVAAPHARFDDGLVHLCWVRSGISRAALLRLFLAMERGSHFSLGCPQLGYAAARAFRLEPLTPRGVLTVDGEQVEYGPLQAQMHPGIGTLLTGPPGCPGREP
Particulars: at 0.1 µM.

In experiment [3] the target is T1, Sphingosine kinase 2 (Homo sapiens). The note with it: at 1 µM.
Experiment [4] addresses Casein kinase II subunit alpha (Homo sapiens) (UniProt P68400). The note with it: at 0.1 µM.
Experiment [5] shares this target. Particulars: at 1 µM.
For experiment [6], the target named is T2, Inhibitor of nuclear factor kappa-B kinase subunit alpha (Homo sapiens) (UniProt O15111).
T2 sequence (whole entry): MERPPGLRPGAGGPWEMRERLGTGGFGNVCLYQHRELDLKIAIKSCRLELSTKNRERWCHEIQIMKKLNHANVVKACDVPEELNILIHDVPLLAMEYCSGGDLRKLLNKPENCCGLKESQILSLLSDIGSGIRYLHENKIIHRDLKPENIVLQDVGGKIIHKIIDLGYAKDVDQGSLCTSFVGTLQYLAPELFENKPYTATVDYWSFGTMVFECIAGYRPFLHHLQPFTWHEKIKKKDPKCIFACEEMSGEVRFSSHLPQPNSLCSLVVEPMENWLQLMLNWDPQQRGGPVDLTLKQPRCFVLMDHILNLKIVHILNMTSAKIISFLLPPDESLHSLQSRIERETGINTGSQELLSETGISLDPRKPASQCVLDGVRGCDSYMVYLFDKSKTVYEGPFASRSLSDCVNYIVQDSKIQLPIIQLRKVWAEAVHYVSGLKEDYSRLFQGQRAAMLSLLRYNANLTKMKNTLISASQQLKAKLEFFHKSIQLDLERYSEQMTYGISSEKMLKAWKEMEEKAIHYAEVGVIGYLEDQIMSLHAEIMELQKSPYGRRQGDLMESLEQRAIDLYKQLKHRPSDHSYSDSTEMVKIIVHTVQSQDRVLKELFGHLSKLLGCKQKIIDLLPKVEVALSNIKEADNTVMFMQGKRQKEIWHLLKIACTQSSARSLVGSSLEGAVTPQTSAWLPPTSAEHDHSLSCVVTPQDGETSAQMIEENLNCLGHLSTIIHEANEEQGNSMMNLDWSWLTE
The note with it: at 0.1 µM.

For experiment [7], the target named is T2, Inhibitor of nuclear factor kappa-B kinase subunit alpha (Homo sapiens). Particulars: at 1 µM.
Experiment [8] addresses T3, Inhibitor of nuclear factor kappa-B kinase subunit beta (Homo sapiens) (UniProt O14920).
T3 sequence (whole entry): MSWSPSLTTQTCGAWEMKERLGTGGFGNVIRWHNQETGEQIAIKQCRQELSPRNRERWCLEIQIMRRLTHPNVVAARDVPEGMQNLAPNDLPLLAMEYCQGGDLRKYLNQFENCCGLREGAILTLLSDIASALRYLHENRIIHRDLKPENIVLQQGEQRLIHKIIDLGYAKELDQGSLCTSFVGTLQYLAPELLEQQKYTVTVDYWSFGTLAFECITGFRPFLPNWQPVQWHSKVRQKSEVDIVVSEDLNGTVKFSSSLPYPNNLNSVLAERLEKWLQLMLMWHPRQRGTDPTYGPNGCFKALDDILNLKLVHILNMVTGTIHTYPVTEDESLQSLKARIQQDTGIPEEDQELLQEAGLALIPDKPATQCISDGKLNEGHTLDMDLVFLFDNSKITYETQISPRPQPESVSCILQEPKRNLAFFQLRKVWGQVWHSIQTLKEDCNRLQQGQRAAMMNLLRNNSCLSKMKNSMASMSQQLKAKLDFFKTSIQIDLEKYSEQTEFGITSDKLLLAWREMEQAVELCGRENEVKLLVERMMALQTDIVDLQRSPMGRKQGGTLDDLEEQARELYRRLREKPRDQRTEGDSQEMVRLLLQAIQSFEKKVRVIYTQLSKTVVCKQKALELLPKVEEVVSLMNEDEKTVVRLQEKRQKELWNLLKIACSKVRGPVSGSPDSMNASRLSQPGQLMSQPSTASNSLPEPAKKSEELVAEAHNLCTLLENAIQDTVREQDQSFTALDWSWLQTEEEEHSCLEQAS
The note with it: at 0.1 µM.

The target in experiment [9] is T3, Inhibitor of nuclear factor kappa-B kinase subunit beta (Homo sapiens). The note with it: at 1 µM.
Experiment [10] has as its target T4, Inhibitor of nuclear factor kappa-B kinase subunit epsilon (Homo sapiens) (UniProt Q14164).
T4 sequence (whole entry): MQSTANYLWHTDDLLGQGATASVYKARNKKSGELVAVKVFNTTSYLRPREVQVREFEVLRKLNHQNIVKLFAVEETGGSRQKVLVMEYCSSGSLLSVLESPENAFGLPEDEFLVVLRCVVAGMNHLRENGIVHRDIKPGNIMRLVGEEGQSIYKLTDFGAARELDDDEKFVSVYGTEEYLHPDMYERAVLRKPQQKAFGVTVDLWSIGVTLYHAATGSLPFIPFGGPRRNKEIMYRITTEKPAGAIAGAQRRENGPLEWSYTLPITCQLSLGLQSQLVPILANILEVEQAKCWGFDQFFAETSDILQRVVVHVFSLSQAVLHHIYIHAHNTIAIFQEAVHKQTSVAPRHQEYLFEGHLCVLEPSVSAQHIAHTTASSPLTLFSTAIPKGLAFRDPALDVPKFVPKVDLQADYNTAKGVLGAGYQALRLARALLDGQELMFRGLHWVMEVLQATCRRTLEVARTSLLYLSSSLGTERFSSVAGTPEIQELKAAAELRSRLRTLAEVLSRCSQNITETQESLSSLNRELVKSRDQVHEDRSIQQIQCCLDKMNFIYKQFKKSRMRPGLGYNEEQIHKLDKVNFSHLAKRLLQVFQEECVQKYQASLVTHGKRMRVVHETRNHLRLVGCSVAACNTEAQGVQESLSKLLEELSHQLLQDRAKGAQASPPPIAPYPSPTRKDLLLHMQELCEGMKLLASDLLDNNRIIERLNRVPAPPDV
The note with it: at 0.1 µM.

Experiment [11] has as its target T4, Inhibitor of nuclear factor kappa-B kinase subunit epsilon (Homo sapiens). Particulars: at 1 µM.
Experiment [12] concerns the target T5, Serine/threonine-protein kinase Nek1 (Homo sapiens) (UniProt Q96PY6).
T5 sequence (whole entry): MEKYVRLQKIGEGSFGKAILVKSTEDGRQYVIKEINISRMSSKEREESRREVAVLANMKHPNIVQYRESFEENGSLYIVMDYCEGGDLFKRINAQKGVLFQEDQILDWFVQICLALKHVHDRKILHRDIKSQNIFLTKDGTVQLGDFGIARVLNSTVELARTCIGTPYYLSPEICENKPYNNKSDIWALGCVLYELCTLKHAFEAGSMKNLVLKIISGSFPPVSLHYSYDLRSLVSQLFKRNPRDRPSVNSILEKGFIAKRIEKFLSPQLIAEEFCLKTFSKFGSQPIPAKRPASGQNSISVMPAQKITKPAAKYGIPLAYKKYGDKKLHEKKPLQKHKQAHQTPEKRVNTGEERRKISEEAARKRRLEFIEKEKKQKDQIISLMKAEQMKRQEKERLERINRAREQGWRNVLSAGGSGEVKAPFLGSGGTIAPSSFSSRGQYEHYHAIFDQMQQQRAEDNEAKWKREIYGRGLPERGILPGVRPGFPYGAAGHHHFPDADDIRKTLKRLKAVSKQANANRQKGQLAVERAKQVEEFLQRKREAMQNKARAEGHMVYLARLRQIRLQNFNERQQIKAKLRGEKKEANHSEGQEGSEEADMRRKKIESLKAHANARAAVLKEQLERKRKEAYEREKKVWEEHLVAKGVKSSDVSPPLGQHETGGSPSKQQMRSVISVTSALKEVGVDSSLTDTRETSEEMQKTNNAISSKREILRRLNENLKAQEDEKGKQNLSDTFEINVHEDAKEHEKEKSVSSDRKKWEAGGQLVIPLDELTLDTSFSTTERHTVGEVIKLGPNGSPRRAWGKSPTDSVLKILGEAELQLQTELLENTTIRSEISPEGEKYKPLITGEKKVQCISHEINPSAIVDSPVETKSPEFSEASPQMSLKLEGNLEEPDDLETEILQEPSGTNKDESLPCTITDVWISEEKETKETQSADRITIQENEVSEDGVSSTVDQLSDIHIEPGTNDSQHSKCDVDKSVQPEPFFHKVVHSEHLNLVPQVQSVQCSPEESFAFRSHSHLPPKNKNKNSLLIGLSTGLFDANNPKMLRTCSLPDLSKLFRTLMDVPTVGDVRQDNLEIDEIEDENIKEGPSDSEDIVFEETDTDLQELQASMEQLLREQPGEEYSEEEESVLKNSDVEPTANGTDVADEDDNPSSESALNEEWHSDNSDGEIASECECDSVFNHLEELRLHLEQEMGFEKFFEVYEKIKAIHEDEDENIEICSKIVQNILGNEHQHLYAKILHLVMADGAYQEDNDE
The note with it: at 0.1 µM.

The target in experiment [13] is T5, Serine/threonine-protein kinase Nek1 (Homo sapiens). The note with it: at 1 µM.
In experiment [14] the target is T6, Serine/threonine-protein kinase Nek2 (Homo sapiens) (UniProt P51955).
T6 sequence (whole entry): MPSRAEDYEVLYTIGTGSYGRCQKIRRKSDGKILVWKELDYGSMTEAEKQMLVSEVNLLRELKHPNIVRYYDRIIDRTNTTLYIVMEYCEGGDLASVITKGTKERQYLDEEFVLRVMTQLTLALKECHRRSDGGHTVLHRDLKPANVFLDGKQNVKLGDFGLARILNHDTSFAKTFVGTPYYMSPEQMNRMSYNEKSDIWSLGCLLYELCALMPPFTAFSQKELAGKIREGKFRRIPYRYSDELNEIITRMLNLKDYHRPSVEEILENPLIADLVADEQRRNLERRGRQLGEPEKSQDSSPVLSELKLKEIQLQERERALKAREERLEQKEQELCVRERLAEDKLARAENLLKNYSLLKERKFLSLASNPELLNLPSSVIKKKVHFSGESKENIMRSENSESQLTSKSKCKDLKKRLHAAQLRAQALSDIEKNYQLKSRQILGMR
Particulars: at 0.1 µM.

For experiment [15], the target named is T6, Serine/threonine-protein kinase Nek2 (Homo sapiens). Particulars: at 1 µM.
Experiment [16] concerns the target Serine/threonine-protein kinase Nek6 (Homo sapiens) (UniProt Q9HC98). The note with it: at 0.1 µM.
Experiment [17] has the same target. Particulars: at 1 µM.
Experiment [18] has as its target Serine/threonine-protein kinase Nek7 (Homo sapiens) (UniProt Q8TDX7). Particulars: at 0.1 µM.
The target is the same in experiment [19]. The note with it: at 1 µM.
The target of experiment [20] is T7, Serine/threonine-protein kinase Nek9 (Homo sapiens) (UniProt Q8TD19).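 Further: reported value is the mean percent inhibition of NEK9.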
T7 sequence (whole entry): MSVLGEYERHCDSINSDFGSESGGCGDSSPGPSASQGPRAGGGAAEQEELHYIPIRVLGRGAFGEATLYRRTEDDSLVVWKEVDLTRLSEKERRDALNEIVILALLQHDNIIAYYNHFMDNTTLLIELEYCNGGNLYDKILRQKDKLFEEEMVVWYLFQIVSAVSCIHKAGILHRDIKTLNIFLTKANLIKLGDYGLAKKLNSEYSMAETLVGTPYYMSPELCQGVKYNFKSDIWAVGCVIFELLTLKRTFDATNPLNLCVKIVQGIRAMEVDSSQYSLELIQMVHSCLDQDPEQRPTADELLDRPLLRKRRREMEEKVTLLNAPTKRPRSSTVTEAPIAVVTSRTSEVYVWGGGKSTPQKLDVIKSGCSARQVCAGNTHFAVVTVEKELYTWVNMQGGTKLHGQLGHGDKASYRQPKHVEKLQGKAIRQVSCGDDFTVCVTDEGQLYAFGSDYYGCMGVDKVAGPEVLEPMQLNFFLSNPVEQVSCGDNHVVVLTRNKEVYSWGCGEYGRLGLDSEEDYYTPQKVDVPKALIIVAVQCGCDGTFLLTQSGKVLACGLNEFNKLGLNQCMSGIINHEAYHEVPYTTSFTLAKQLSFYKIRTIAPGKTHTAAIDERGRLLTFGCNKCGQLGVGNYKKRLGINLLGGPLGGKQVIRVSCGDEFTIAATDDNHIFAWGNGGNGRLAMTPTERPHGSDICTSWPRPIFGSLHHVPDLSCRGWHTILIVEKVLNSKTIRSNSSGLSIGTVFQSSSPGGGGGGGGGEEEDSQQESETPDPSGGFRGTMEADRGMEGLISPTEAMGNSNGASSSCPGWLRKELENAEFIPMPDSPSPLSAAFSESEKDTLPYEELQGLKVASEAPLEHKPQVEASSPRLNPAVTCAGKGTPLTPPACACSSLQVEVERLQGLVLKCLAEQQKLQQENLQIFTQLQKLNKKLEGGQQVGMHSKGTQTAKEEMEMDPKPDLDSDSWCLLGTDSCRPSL
Particulars: at 0.1 µM.

Sequence of Serine/threonine-protein kinase Nek7 (Homo sapiens) (Q8TDX7 whole entry, looked up): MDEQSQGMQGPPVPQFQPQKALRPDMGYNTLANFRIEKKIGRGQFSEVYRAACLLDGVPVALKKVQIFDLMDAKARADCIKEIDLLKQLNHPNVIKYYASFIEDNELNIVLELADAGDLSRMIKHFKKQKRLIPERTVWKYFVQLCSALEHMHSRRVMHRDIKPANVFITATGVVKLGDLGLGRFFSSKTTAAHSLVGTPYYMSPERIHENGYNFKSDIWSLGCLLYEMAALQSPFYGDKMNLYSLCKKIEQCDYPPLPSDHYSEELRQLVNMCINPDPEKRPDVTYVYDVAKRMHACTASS
Sequence of Serine/threonine-protein kinase Nek6 (Homo sapiens) (Q9HC98 whole entry): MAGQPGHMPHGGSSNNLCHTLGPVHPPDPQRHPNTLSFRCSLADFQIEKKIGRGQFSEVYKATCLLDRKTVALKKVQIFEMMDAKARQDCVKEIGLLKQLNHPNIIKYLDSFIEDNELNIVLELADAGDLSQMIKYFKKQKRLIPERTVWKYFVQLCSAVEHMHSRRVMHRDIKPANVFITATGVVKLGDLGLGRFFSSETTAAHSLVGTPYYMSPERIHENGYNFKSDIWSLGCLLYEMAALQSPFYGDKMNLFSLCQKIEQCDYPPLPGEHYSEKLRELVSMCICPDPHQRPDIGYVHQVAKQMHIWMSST
Sequence of Casein kinase II subunit alpha (Homo sapiens) (P68400 whole entry, looked up): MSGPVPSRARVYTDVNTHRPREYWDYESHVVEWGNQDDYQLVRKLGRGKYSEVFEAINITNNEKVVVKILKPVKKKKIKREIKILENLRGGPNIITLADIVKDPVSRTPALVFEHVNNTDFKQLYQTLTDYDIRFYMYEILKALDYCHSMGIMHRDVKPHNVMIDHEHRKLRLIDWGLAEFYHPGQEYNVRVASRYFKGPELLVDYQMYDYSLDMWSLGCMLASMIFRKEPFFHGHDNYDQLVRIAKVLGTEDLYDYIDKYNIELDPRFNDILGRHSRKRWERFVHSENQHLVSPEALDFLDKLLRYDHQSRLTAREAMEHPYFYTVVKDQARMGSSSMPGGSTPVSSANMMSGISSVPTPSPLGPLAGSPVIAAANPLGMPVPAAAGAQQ
Sequence of Sphingosine kinase 1 (Homo sapiens) (Q9NYA1 whole entry): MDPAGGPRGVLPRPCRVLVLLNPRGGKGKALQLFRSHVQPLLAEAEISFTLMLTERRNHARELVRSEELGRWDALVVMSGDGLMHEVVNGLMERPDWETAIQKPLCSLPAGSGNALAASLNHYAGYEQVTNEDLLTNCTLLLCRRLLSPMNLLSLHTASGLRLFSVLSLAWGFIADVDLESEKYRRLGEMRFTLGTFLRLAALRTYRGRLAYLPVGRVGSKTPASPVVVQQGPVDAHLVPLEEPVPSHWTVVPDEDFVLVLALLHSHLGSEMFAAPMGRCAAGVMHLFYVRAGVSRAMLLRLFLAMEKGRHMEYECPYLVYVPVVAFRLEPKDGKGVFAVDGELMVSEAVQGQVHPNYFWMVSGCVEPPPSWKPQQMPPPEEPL

As to `CN1CCC(C(=O)Nc2n[nH]c3nc(-c4ccc(O)cc4)c(Br)cc23)CC1`, the inhibition was 0.24% and -1.35% in [1]; 0.67% and 1.32% in experiment [2]; 1.49% and 0% in experiment [3]; 6.41% and 0.96% in experiment [4]; 13.3% and 1.03% in experiment [5]; 1.72% and -1.22% in experiment [6]. The inhibition was -1.54% and 2.39% in [7]; 6.9% and 3.32% in experiment [8]; 12.8% and 4.3% in experiment [9]; 8.54% and 3.19% in experiment [10]; 9.87% and 4.68% in experiment [11]; 2.56% and 2.33% in experiment [12]. For the same molecule, the inhibition in experiment [13] is 5.56% and 3.3%; in [14], 4.35% and 2.88%; in [15], 2.67% and 2.08%; in [16], 3.12% and 2.62%; in [17] it was 6.77% and 0.79%; in [18], 7.02% and 1.88%. The inhibition in experiment [19] is 10% and 8.97%; in [20] it was 9.98% and 4.62%.

Broadly, the inhibition is the relative decrease from the control value, in per cent.
